# Screening results (PubChem BioAssay)
# KCNQ2 pot = potentiators of rat KCNQ2 potassium channel; Potassium voltage-gated channel subfamily KQT member 2 (Rattus norvegicus), O88943; CHO-K1 KCNQ2, FluxOR thallium flux fluorescence; active compounds read high; B-score at 10 µM; 0.54% of 310,000 active; AID 2239, 2010;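 active means fluorescence ratio B-score at least 3 SD of library B-scores, with initial fluorescence B-score within 3 of them, cut at about 5.3 in these data; same plate scores as AID 2156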;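 further: B-score of peak minus minimum over baseline fluorescence ratio after K+ and Tl+ stimulus; positive B-score means potentiation of KCNQ2 with more thallium influx and brighter signal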
# Target sequence (O88943 whole entry, looked up): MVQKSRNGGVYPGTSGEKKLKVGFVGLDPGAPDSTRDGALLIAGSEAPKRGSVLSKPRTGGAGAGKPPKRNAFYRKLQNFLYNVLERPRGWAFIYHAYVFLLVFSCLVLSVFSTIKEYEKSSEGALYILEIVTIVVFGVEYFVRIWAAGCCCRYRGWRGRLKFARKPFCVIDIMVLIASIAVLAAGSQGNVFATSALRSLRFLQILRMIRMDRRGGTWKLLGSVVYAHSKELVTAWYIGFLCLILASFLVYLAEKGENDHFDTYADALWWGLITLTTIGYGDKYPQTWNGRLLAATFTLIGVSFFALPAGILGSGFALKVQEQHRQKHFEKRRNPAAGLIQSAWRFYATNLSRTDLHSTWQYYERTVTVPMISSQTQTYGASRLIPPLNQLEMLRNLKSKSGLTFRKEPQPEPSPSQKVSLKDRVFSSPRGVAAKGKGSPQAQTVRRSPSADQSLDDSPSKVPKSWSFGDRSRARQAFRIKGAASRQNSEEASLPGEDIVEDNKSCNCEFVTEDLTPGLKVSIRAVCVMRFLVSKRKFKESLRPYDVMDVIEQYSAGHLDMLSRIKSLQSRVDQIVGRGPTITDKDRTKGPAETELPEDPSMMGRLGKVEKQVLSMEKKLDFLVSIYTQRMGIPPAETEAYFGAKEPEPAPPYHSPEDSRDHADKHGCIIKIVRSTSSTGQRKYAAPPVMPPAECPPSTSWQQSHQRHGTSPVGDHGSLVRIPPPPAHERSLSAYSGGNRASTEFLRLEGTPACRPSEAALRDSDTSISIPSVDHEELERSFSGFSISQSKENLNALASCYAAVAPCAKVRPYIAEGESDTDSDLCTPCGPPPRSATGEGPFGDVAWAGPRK
# KCNQ2 block = rat KCNQ2 potassium channel inhibitors, primary screen, cell-based, CHO-K1, FluxOR thallium flux, B-score | 20 min; active compounds read low | B-score at 10 µM | 1.1% of 310,000 active | AID 2156, 2009;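 active means fluorescence ratio B-score at most minus 3 library SDs, with starting brightness B-score within 2 library SDs, cut at about -5.5 in these data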
# Active calls of the source: *; i = inactive; . = not tested or not shown. Sampled rows, rich in hits. Any-hit rate of the full collection: about 1.6%.
SMILES,KCNQ2 pot,KCNQ2 block
COc1ccc(CC(=O)Nc2cccc(-c3nnc(-c4ccc(C)cc4)o3)c2)cc1OC,.,i
O=C(CCCN1CCC(C(=O)c2ccc(F)cc2)CC1)c1ccc(F)cc1,.,i
O=C(C1CC(=O)N(c2ccccc2)C1)N1CCN(c2ccccc2F)CC1 (configuration not stated),0.33,i
COC(=O)C1=CN(CCOC23CC4CC(CC(C4)C2)C3)C=C(C(=O)OC)C1c1ccsc1,-7.4,-7.4*
Brc1ccc(CSc2nccn2-c2ccccc2)cc1,.,i
Cc1ccc(S(=O)(=O)/N=C(/NC(=S)Nc2ccccc2)c2ccccc2)cc1,.,i
CC1CC(C)CN(C(=O)c2ccc3c(c2)N(Cc2ccccc2)CCS3)C1 (configuration not stated),-6.2,-6.2*
Cc1cccc(CC2CC(=O)N(c3ccc(C)cc3Br)C2=O)c1 (configuration not stated),.,i
Cc1cc(C)cc(C(=O)NCC(=O)OCC(=O)NCc2ccco2)c1,.,i
Cc1cc(C)n2c(=O)c3ccc(Cl)cc3nc2c1C#N,.,i
C=CCc1cccc(/C=N/NC(=O)c2ccccc2Br)c1O,9.6*,i
COc1ccc(CN2CCC(Cc3ccccc3)CC2)cc1OC,0.03,i
COc1ccc(C2=NN(C(=O)CSc3ncccn3)C(c3ccc(C)cc3)C2)cc1 (configuration not stated),1.9,i
COc1ccc(CN(CC(O)COc2cccc3[nH]cc(C)c23)C(C)(C)C)cc1 (configuration not stated),-5.9,-5.9*
c1ccc(CCn2c3ccccc3c3nnc(SCc4ccc5nonc5c4)nc32)cc1,-6.2,-6.2*
CC(C)C1=NN(C(=O)c2cccnc2)C(O)(C(F)(F)F)C1 (configuration not stated),0.87,i
O=C(CCC(=O)N1CCCCC1)Nc1ccc(Cl)c(Cl)c1,.,i
COC(=O)c1ccc(NC(=O)CCc2nnc3ccc(N4CCC5(CC4)OCCO5)nn23)cc1,.,i
Cc1c(CCOC(=O)CC23CC4CC(CC(C4)C2)C3)sc[n+]1Cc1ccccc1,-5.6,-5.6*
CC(=O)c1cccc(NC(=O)NC2CC(=O)N(c3ccc4c(c3)OCCO4)C2)c1 (configuration not stated),.,i
CC1=CC(C)(C)N2C(=O)C3(SCC(=O)N3c3ccc(F)cc3)c3cc(C)cc1c32 (configuration not stated),-6,-6*
CC(C)Oc1ccc(S(=O)(=O)N2CCOCC2)cc1NC(=O)Cc1cccs1,0.18,i
Cc1ccc(/C=C/C(=O)NC(C)c2ccccc2)cc1 (configuration not stated),3.8,i
CC(C)CN(C(=O)c1ccc2c(c1)OCCO2)c1c(N)n(Cc2ccccc2)c(=O)[nH]c1=O,.,i
CC(C)n1cc(CN2CCC(Oc3ccc(C(=O)N4CCCC4)cc3)CC2)cn1,.,i
SMILES,KCNQ2 pot,KCNQ2 block
CCCOc1ccccc1NC(=O)c1c(-c2ccccc2)noc1C,-6.1,-6.1*
O=C(O)CN=CC1=C(O)CC(c2ccccc2)CC1=O (configuration not stated),.,i
CCCCNC(=O)CNC(=S)N(Cc1ccc(C)cc1)Cc1ccco1,0.59,i
N=C1c2ccccc2CN1NC(=O)CC12CC3CC(CC(C3)C1)C2,18*,i
COc1ccc(C(CNC(=O)c2oc3cc(C)c(Cl)cc3c2C)N2CCCCC2)cc1 (configuration not stated),-5.8,-5.8*
C/C(=N/Nc1nc(C)cc(-c2ccccc2)n1)c1ccco1,1.7,i
CCCc1cc(=O)oc2cc(C)cc(OCC(=O)N[C@@H](CSCc3ccccc3)C(=O)O)c12,1.4,i
CCCCN(C)C(=O)c1nc2ccccn2c1CN1CCC[C@H]1CO,0.97,i
COc1ccc(N2C3=C(CC4=C2CC(C)(C)CC4=O)C(=O)CC(C)(C)C3)cc1,-10,-10*
Cc1ccnc(NC(=O)c2ccc3[nH]c(=O)c(=O)[nH]c3c2)c1,.,i
O=C(COc1cccc2cccnc12)N/N=C/c1cccn1-c1ccc(F)cc1,-7.2,-7.2*
CCCCN1C(=O)C2Cc3c([nH]c4ccccc34)CN2C1=S (configuration not stated),-5.6,-5.6*
BrC(=C\c1ccccc1)/C=N/Nc1nc(N2CCOCC2)nc(N2CCOCC2)n1,0.25,i
CCOC(=O)N1CCN(C(=O)CNS(=O)(=O)c2c(C)cc(C)cc2C)CC1,1.4,i
Cc1ccc(C(=O)NCCN2C3=NC[C@H](Cc4ccc(O)cc4)N3C[C@H]2Cc2ccc(O)cc2)cc1Br,0.05,i
CC(C)(C)c1ccc(OCC(=O)N(c2ccccn2)C2CCCCC2)cc1,.,i
Cc1ccc(S(=O)(=O)N(C)c2ccc(C(=O)NCC(c3cccs3)N3CCOCC3)cc2)cc1 (configuration not stated),.,i
CCN(CC)C(=O)/C(=C\c1ccc2c(c1)OCO2)NC(=O)c1ccc(Br)cc1,-6.5,-6.5*
CCOC(=O)CSc1nc2ccccc2c(=O)n1CC1CCCC1,-6.1,-6.1*
CC(Oc1cccc(Cl)c1)C(=O)Nc1cc(S(=O)(=O)N2CCOCC2)ccc1N1CCCC1 (configuration not stated),.,i
COc1ccc(NS(=O)(=O)c2ccc3c(c2)NC(=O)CO3)c(OC)c1,.,i
N=c1c2c(-c3ccccc3)c(-c3ccccc3)n(Cc3ccco3)c2ncn1CCCN1CCOCC1,.,i
COc1ccc(NC(=O)c2cccc(N3C(=O)NC4CC3(C)Oc3ccccc34)c2)cc1 (configuration not stated),.,i
O=C(N/N=C/c1cccc([N+](=O)[O-])c1O)c1cccs1,6*,i
Cc1ccc(C)c(N(CC(=O)NC2CCCC2)C(=O)c2oc(C(C)(C)C)cc2C)c1,-6.6,-6.6*
SMILES,KCNQ2 pot,KCNQ2 block
CC[C@@H](NS(=O)(=O)c1ccc(C)cc1)C(=O)Oc1ccc2c3c(c(=O)oc2c1)CCC3,0.64,i
COc1ccccc1CN1[C@@H](CC(C)=O)c2cc(C(F)(F)F)ccc2S1(=O)=O,0.01,i
COC(=O)c1sccc1NC(=O)c1cc(-c2cccc(C)c2)nc2ccccc12,.,i
O=[N+]([O-])c1ccc(N2CCOCC2)cc1O,1.1,i
CC(C)C1=CC2=CCC3C(C)(C(=O)O)CCCC3(C)C2CC1 (stereo not drawn) (tested in a mixture with another compound),-5.8,-5.8*
Cc1cc2occ(CC(=O)N(C)CC(=O)Nc3ccccc3Cl)c2cc1C,.,i
O=C(CSc1nnc(CNC(=O)c2ccccc2)o1)NCc1ccccc1Cl,.,i
CCOc1cccc(CN2CCCC(CNC(=O)c3cccc(OC)c3OC)C2)c1 (configuration not stated),.,i
COc1ccc(-n2nc3c(c2NC(=O)c2cc4ccccc4o2)CS(=O)(=O)C3)cc1,.,i
CCOc1ccc(C(=O)NCC(=O)NCC(c2ccccc2OC)N2CCCC2)cc1 (configuration not stated),.,i
COCCOC(=O)C1=C(C)NC(SCC(=O)NC(C)(C)C)=C(C#N)C1c1ccco1 (configuration not stated),0.1,i
O=c1[nH]c(COc2ccccc2)nc2ccccc12,.,i
O=C(NCc1ccc(F)cc1)c1cc(C(=O)C2CC2)c[nH]1,.,i
CC(C)(C)n1nc2c(c1NC(=O)Cc1cccs1)CSC2,9.5*,i
O=C(N/N=C/c1ccc([N+](=O)[O-])cc1)c1cccnc1,.,i
CCSc1nc(=S)cc(C)[nH]1,13*,i
CCN1CCN(C(=O)/C=C/c2ccc(C)o2)CC1,.,i
